From PubChem BioAssay AID1159580 (chemical genetic matrix, 2015)
The whole screen tested about 5,500 compounds, of which about 2,000 (36%) were called active. Inconclusive results (about 18%) are left out. Cut-off read from the data, not from the text of the source: active = normalized growth mostly below about 0.91 (no sharp cut-off); inconclusive = no clear call, values can overlap the other calls; inactive = mostly above about 0.92. The list shows a part of the results.

Assay: chemical genetic growth profiling, strain panel (AID 1159580);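 note: tested at 20 µM; growth read once vehicle control cultures reached saturation at 30 °C; 1 = growth at the plate median or of vehicle wells; lower values mean less growth of the strain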
Conditions: S. cerevisiae deletion strains, growth OD

Measured: normalized growth

CC1=C(/C=C/C(C)=C/C=C/C(C)=C/C=C/C=C(C)/C=C/C=C(C)/C=C/C2=C(C)C(=O)C(O)CC2(C)C)C(C)(C)CC(O)C1=O (stereo not drawn)
inactive: locus YAL021C, strain ccr4, hits give low values 1.04 | locus YAL026C, strain drs2, hits give low values 1.07 | locus YAL030W, strain snc1, hits give low values 1.03 | locus YBL061C, strain skt5, hits give low values 1.03 | locus YBR009C, strain hhf1, hits give low values 1.05 | locus YBR021W, strain FUR4, hits give low values 0.962 | locus YBR023C, strain chs3, hits give low values 1.03 | locus YBR229C, strain ROT2, hits give low values 0.942 | locus YBR231C, strain swc5, hits give low values 1.05 | locus YBR279W, strain paf1, hits give low values 1.02 | locus YCL011C, strain gbp2, hits give low values 1.04 | locus YCL016C, strain dcc1, hits give low values 1.02 | locus YCL029C, strain bik1, hits give low values 0.973 | locus YCL061C, strain MRC1, hits give low values 1.07 | locus YCL069W, strain vba3, hits give low values 1.05 | locus YCR088W, strain abp1, hits give low values 1.06 | locus YDL005C, strain med2, hits give low values 1.05 | locus YDL035C, strain GPR1, hits give low values 0.939 | locus YDL040C, strain nat1, hits give low values 1.01 | locus YDL074C, strain BRE1, hits give low values 0.981 | locus YDL101C, strain DUN1, hits give low values 0.986 | locus YDL185W, strain tfp1, hits give low values 0.964 | locus YDL192W, strain arf1, hits give low values 0.988 | locus YDR001C, strain nth1, hits give low values 1.07 | locus YDR069C, strain doa4, hits give low values 1.04 | locus YDR101C, strain arx1, hits give low values 0.985 | locus YDR137W, strain rgp1, hits give low values 1.02 | locus YDR159W, strain sac3, hits give low values 1.04 | locus YDR162C, strain NBP2, hits give low values 0.947 | locus YDR195W, strain ref2 1.12 | locus YDR297W, strain sur2, hits give low values 1.03 | locus YDR318W, strain mcm21, hits give low values 0.983 | locus YDR334W, strain swr1, hits give low values 1.07 | locus YDR335W, strain msn5, hits give low values 1.05 | locus YDR388W, hits give low values 0.992 | locus YDR392W, strain spt3, hits give low values 1.04 | locus YDR502C, strain sam2, hits give low values 0.993 | locus YEL003W, strain gim4, hits give low values 1.04 | locus YEL037C, strain rad23, hits give low values 1.05 | locus YEL061C, strain CIN8 (second series), hits give low values 1.05 | locus YEL061C, strain CIN8, hits give low values 0.981 | locus YER015W, strain faa2, hits give low values 1.04 | locus YER016W, strain bim1, hits give low values 1.03 | locus YER110C, hits give low values 0.992 | locus YER111C, strain swi4, hits give low values 1.07 | locus YER155C, strain BEM2 (second series), hits give low values 1.09 | locus YER155C, strain BEM2, hits give low values 0.998 | locus YER167W, strain BCK2, hits give low values 0.984 | locus YFR010W, strain ubp6, hits give low values 1.08 | locus YGL078C, strain dbp3, hits give low values 0.99 | locus YGL086W, strain mad1, hits give low values 0.997 | locus YGL167C, strain pmr1, hits give low values 1.04 | locus YGL173C, strain kem1, hits give low values 1.03 | locus YGL227W, strain vid30, hits give low values 1.08 | locus YGL240W, strain doc1, hits give low values 1.03 | locus YGL248W, strain PDE1, hits give low values 0.987 | locus YGL253W, strain hxk2, hits give low values 1.05 | locus YGR135W, strain pre9, hits give low values 0.992 | locus YGR229C, strain SMI1, hits give low values 0.982 | locus YGR252W, strain gcn5, hits give low values 0.944 | locus YHR013C, strain ard1, hits give low values 1.02 | locus YHR027C, strain rpn1, hits give low values 1.03 | locus YHR030C, strain SLT2, hits give low values 0.984 | locus YHR079C, strain IRE1 (second series), hits give low values 0.996 | locus YHR094C, strain hxt1, hits give low values 0.988 | locus YHR129C, strain ARP1, hits give low values 0.996 | locus YHR142W, strain chs7, hits give low values 1.07 | locus YHR200W, strain rpn10, hits give low values 0.988 | locus YIL066C, strain RNR3, hits give low values 0.907 | locus YIL073C, strain SPO22, hits give low values 1.02 | locus YIL125W, strain kgd1, hits give low values 0.99 | locus YIR030C, strain dcg1, hits give low values 1.01 | locus YJL092W, strain hpr5, hits give low values 1.07 | locus YJL095W, strain BCK1 (second series), hits give low values 1.03 | locus YJL095W, strain BCK1, hits give low values 1.06 | locus YJL115W, strain asf1, hits give low values 1.08 | locus YJL129C, strain trk1, hits give low values 1.07 | locus YJL134W, strain LCB3, hits give low values 0.98 | locus YJL154C, strain vps35, hits give low values 1.05 | locus YJL164C, strain tpk1, hits give low values 1.02 | locus YJL166W, strain qcr8, hits give low values 1.02 | locus YJL168C, strain set2, hits give low values 0.989 | locus YJL187C, strain SWE1 (second series), hits give low values 1.01 | locus YJL187C, strain SWE1, hits give low values 1.02 | locus YJR043C, strain POL32, hits give low values 0.929 | locus YKL009W, strain mrt4, hits give low values 0.994 | locus YKL068W, hits give low values 0.981 | locus YKL085W, strain MDH1 (second series), hits give low values 0.996 | locus YKL085W, strain MDH1, hits give low values 0.996 | locus YKL160W, strain elf1, hits give low values 1.02 | locus YKR001C, strain vps1, hits give low values 0.992 | locus YKR091W, strain srl3, hits give low values 1.03 | locus YLL001W, strain dnm1, hits give low values 1.05 | locus YLL026W, hits give low values 1.02 | locus YLL041C, strain sdh2, hits give low values 1.03 | locus YLR027C, strain aat2, hits give low values 1.03 | locus YLR039C, strain RIC1, hits give low values 0.981 | locus YLR058C, strain SHM2, hits give low values 0.971 | locus YLR102C, strain apc9, hits give low values 0.993 | locus YLR221C, strain rsa3, hits give low values 1.03 | locus YLR258W, strain gsy2, hits give low values 1.03 | locus YLR262C, strain YPT6 (second series), hits give low values 0.986 | locus YLR262C, strain YPT6, hits give low values 1.01 | locus YLR268W, strain sec22, hits give low values 0.999 | locus YLR320W, strain mms22, hits give low values 1.04 | locus YLR330W, strain CHS5, hits give low values 0.99 | locus YLR342W, strain FKS1 (second series), hits give low values 0.918 | locus YLR342W, strain FKS1, hits give low values 1.04 | locus YLR357W, strain rsc2, hits give low values 1.12 | locus YLR370C, strain arc18, hits give low values 1.06 | locus YLR371W, strain rom2, hits give low values 0.981 | locus YLR384C, strain iki3, hits give low values 1.03 | locus YLR418C, strain cdc73, hits give low values 0.997 | locus YML016C, strain PPZ1, hits give low values 0.973 | locus YML032C, strain rad52, hits give low values 0.983 | locus YML120C, strain ndi1, hits give low values 1.03 | locus YML124C, strain tub3, hits give low values 0.991 | locus YMR058W, strain fet3, hits give low values 1.08 | locus YMR078C, strain ctf18, hits give low values 0.979 | locus YMR125W, strain sto1, hits give low values 1.09 | locus YMR129W, hits give low values 1.05 | locus YMR205C, strain PFK2, hits give low values 1.05 | locus YMR223W, strain ubp8, hits give low values 0.997 | locus YMR231W, strain pep5, hits give low values 1.05 | locus YMR263W, strain SAP30, hits give low values 1 | locus YMR307W, strain GAS1, hits give low values 0.965 | locus YNL067W, strain RPL9B, hits give low values 1.06 | locus YNL071W, strain lat1, hits give low values 1.02 | locus YNL153C, strain GIM3, hits give low values 1.02 | locus YNL209W, strain ssb2, hits give low values 1.03 | locus YNL233W, strain BNI4, hits give low values 1.05 | locus YNL248C, strain rpa49, hits give low values 1.07 | locus YNL250W, strain rad50, hits give low values 0.972 | locus YNL271C, strain bni1, hits give low values 0.988 | locus YNL298W, strain CLA4, hits give low values 0.98 | locus YNL307C, strain MCK1, hits give low values 0.988 | locus YNL322C, strain KRE1 (second series), hits give low values 1.04 | locus YNR049C, strain mso1, hits give low values 1.06 | locus YNR052C, strain pop2, hits give low values 0.998 | locus YOL012C, strain htz1 1.22 | locus YOL147C, strain pex11, hits give low values 0.995 | locus YOR001W, strain rrp6, hits give low values 1.03 | locus YOR061W, strain CKA2, hits give low values 0.953 | locus YOR069W, strain VPS5, hits give low values 0.985 | locus YOR070C, strain gyp1, hits give low values 1.02 | locus YOR080W, strain dia2, hits give low values 1.04 | locus YOR083W, strain WHI5, hits give low values 1.01 | locus YOR106W, strain vam3, hits give low values 1.02 | locus YOR136W, strain idh2, hits give low values 1 | locus YOR144C, strain elg1, hits give low values 0.999 | locus YOR184W, strain ser1, hits give low values 0.985 | locus YOR265W, strain rbl2, hits give low values 1.03 | locus YOR270C, strain vph1, hits give low values 1.16 | locus YOR290C, strain snf2, hits give low values 1.04 | locus YOR316C, strain cot1, hits give low values 0.994 | locus YPL051W, strain arl3, hits give low values 1 | locus YPL055C, strain LGE1, hits give low values 0.959 | locus YPL078C, strain atp4, hits give low values 1.05 | locus YPL106C, strain sse1, hits give low values 1.06 | locus YPL240C, strain hsp82, hits give low values 1.02 | locus YPL241C, strain CIN2, hits give low values 0.984 | locus YPR119W, strain clb2, hits give low values 0.988 | locus YPR141C, strain kar3, hits give low values 0.989 | locus YPR163C, strain tif3, hits give low values 0.977 | locus YPR167C, strain met16, hits give low values 0.992 | strain wtn01, hits give low values 0.976
active: locus YBR171W, strain sec66, hits give low values 1.11 [resistant] | locus YKR026C, strain gcn3, hits give low values 1.08 [resistant]
